Laboratory results: ChEMBL document CHEMBL1961873, “Compounds: GSK PKIS; Assays: Nanosyn kinase panel” (2012)

What was measured:
[1] = target: T1, Serine/threonine-protein kinase Nek9 (Homo sapiens) (UniProt Q8TD19); conditions: at 1 µM;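 also: each value is a mean percent inhibition of NEK9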
T1 sequence (whole entry): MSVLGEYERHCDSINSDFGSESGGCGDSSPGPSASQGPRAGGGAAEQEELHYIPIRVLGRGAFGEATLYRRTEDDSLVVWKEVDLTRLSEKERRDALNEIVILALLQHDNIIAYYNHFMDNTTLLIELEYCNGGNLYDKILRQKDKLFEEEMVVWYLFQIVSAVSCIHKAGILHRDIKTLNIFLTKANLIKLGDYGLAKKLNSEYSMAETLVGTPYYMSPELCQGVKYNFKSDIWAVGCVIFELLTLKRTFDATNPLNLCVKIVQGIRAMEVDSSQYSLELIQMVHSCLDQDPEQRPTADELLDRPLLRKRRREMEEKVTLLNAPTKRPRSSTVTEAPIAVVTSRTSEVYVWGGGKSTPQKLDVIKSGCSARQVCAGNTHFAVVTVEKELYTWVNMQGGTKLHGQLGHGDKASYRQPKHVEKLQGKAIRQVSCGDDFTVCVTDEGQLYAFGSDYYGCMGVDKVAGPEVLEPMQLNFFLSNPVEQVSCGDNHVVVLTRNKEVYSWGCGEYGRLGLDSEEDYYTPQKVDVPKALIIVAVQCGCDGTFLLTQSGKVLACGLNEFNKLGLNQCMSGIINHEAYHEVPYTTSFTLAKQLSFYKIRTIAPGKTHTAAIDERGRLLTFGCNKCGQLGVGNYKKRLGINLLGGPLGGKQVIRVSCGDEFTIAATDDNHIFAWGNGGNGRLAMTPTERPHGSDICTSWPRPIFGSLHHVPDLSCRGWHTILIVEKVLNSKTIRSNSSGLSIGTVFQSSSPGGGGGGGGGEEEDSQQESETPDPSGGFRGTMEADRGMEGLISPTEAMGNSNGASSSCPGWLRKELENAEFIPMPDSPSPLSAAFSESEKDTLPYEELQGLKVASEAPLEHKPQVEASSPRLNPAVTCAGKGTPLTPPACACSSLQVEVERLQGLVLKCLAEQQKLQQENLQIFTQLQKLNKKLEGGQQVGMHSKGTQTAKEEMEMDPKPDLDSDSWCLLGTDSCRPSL

[2] = target: Serine/threonine-protein kinase PLK1 (Homo sapiens) (UniProt P53350); conditions: at 0.1 µM
Serine/threonine-protein kinase PLK1 (Homo sapiens), sequence (P53350 whole entry): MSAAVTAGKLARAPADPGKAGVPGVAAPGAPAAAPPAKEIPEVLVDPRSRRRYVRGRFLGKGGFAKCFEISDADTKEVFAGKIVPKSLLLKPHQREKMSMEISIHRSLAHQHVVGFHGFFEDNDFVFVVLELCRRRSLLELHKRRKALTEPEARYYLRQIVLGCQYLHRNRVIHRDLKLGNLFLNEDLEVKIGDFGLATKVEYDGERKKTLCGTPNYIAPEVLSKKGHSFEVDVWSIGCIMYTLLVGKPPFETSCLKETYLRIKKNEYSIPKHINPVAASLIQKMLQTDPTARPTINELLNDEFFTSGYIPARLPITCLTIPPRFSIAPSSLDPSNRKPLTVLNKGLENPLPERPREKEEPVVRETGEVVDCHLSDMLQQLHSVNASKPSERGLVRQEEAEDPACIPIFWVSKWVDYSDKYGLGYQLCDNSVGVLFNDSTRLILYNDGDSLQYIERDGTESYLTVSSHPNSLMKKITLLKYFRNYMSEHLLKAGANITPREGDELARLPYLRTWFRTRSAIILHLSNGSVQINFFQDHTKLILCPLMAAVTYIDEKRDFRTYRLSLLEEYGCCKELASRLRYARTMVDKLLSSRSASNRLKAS

[3] = target: Serine/threonine-protein kinase PLK1 (Homo sapiens) (UniProt P53350); conditions: at 1 µM
[4] = target: T2, Dual specificity protein kinase TTK (Homo sapiens) (UniProt P33981); conditions: at 0.1 µM
T2 sequence (whole entry): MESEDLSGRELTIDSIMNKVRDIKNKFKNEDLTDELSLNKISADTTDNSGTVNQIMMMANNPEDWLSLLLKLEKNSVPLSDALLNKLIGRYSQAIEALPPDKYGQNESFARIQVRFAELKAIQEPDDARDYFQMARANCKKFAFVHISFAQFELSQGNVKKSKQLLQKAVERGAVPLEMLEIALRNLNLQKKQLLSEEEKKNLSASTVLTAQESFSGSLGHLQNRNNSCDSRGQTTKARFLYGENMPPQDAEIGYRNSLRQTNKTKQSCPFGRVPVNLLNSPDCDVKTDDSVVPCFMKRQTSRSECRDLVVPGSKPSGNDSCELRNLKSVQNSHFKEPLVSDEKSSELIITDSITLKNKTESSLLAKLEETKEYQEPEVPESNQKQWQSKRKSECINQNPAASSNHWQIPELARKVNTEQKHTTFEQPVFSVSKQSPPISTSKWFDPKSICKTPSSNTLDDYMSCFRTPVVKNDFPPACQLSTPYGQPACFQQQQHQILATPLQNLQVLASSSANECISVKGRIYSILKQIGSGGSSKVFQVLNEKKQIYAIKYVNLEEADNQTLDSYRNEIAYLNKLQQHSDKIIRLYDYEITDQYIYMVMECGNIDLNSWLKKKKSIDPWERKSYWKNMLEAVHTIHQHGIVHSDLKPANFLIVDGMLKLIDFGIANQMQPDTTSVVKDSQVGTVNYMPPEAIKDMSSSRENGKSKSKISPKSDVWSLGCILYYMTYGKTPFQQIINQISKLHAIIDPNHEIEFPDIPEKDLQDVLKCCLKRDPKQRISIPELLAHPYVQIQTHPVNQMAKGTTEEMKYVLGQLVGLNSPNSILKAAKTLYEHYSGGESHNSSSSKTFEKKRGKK

[5] = tested on: T3, Receptor-type tyrosine-protein kinase FLT3 (Homo sapiens), P36888 [D835Y]; conditions: at 1 µM
T3 sequence (whole entry): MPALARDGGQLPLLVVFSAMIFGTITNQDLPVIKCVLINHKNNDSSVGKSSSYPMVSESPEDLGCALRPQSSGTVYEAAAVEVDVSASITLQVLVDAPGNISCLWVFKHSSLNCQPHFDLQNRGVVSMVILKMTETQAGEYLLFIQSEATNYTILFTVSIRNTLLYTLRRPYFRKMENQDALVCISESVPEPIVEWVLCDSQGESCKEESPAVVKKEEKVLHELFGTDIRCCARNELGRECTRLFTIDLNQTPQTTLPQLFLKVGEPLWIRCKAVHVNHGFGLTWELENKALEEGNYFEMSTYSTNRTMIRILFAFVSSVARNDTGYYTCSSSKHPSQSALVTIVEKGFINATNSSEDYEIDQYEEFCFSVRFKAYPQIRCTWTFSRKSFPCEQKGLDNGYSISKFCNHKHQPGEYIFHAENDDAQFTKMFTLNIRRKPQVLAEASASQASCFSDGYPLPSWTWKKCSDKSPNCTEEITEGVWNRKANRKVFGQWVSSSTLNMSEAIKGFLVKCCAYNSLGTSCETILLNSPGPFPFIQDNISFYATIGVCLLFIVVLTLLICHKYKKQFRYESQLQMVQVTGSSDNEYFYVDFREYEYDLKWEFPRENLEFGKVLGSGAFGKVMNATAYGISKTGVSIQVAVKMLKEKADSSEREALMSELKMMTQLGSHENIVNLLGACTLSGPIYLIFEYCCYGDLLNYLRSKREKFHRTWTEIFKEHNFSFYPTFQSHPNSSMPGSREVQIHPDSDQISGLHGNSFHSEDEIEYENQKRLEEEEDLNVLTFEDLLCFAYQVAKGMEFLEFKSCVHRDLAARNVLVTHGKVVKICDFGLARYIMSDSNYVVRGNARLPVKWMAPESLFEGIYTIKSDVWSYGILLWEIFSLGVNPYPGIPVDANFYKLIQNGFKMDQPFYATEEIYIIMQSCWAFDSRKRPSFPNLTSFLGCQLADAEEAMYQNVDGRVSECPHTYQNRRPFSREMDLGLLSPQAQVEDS

[6] = target: Vascular endothelial growth factor receptor 3 (Homo sapiens) (UniProt P35916); conditions: at 0.1 µM
Vascular endothelial growth factor receptor 3 (Homo sapiens), sequence (P35916 whole entry): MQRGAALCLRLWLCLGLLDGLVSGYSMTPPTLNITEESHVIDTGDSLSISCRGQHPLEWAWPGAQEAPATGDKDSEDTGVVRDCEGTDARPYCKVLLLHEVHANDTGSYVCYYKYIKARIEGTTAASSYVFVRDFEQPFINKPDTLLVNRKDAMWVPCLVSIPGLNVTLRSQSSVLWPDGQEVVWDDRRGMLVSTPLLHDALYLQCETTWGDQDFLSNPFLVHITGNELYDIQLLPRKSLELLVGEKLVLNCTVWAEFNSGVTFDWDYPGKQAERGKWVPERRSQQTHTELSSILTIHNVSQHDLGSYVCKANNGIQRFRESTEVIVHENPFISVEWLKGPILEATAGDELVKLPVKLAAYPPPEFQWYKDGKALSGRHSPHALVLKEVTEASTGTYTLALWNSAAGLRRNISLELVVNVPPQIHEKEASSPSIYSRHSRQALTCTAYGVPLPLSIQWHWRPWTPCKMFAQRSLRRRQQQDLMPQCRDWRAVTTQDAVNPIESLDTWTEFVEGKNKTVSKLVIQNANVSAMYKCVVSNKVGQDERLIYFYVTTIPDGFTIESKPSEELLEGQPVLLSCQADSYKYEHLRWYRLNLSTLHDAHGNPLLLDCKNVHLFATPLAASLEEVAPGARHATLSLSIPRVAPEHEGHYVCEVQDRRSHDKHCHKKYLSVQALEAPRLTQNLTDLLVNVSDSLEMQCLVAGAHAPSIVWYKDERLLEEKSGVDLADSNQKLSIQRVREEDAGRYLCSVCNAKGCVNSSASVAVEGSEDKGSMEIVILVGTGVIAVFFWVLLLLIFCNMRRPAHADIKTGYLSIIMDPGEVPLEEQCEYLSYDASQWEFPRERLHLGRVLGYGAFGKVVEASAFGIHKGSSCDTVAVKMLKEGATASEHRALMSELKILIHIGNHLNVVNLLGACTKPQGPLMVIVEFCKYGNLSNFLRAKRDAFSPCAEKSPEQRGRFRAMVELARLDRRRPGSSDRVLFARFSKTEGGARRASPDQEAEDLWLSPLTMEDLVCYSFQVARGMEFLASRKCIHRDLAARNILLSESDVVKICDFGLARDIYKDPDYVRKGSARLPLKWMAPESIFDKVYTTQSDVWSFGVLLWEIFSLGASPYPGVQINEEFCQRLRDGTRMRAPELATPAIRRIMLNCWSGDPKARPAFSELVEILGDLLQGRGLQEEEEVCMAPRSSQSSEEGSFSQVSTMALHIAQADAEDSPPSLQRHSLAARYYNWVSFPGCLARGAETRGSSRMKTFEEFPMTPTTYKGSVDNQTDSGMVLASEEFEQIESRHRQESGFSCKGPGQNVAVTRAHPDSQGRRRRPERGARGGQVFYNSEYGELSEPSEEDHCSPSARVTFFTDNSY

[7] = target: Vascular endothelial growth factor receptor 3 (Homo sapiens) (UniProt P35916); conditions: at 1 µM
[8] = target: Macrophage colony-stimulating factor 1 receptor (Homo sapiens) (UniProt P07333); conditions: at 0.1 µM
Macrophage colony-stimulating factor 1 receptor (Homo sapiens), sequence (P07333 whole entry): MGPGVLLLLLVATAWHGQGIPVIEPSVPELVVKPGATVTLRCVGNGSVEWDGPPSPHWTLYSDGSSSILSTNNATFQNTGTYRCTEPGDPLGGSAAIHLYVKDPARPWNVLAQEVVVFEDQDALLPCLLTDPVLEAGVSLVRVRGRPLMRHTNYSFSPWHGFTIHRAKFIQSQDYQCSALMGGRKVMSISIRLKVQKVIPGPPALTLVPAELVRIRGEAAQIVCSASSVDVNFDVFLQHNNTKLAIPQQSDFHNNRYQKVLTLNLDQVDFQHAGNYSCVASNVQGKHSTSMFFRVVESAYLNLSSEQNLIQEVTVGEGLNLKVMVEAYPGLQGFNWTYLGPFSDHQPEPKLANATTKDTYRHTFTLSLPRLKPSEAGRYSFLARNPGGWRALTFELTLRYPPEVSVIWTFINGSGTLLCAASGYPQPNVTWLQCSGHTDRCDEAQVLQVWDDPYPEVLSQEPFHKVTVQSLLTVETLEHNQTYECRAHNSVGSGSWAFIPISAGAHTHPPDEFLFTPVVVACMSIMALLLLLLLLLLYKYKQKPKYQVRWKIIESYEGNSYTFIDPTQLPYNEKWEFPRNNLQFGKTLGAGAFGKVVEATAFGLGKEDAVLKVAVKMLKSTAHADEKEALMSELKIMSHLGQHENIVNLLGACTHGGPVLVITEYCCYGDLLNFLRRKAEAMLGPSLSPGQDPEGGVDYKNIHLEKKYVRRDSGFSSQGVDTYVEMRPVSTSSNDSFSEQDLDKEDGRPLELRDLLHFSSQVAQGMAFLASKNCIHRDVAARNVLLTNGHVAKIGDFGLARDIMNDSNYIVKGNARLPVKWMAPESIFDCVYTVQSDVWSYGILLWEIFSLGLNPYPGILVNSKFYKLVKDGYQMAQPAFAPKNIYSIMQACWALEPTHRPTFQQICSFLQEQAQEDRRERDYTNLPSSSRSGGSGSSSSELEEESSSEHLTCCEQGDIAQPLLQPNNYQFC

[9] = target: Macrophage colony-stimulating factor 1 receptor (Homo sapiens) (UniProt P07333); conditions: at 1 µM
[10] = target: Tyrosine-protein kinase Fyn (Homo sapiens) (UniProt P06241); conditions: at 0.1 µM
Tyrosine-protein kinase Fyn (Homo sapiens), sequence (P06241 2-537 limits assumed): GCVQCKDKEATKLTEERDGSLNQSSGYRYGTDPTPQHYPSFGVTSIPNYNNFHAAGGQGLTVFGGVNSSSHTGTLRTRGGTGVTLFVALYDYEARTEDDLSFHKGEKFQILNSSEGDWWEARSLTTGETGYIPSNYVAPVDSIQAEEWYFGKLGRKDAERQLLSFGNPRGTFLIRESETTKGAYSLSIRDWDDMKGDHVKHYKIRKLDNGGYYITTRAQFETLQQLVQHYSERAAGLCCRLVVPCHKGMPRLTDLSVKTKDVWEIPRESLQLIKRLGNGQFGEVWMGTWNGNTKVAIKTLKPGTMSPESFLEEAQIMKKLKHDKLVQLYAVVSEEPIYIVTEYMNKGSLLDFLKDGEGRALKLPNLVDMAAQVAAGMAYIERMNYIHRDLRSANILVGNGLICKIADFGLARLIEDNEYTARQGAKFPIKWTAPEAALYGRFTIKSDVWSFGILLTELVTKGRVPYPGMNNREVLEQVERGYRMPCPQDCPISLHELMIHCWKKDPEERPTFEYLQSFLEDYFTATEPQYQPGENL

SMILES	inhibition [1]	inhibition [2]	inhibition [3]	inhibition [4]	inhibition [5]	inhibition [6]	inhibition [7]	inhibition [8]	inhibition [9]	inhibition [10]
CN1CCC(n2cnc(-c3ccc(F)cc3)c2-c2ccnc(Nc3ccccc3)n2)CC1	10.1%	6.81%	2.65%	9.56%	2.38%	0.02%	1.32%	-1.19%	4.11%	0.05%
COc1ccc(-c2cc3c(N)ncnc3o2)cc1	2.28%	-1.11%	-1.15%	0.22%	1.63%	0.51%	4.44%	2.06%	17.9%	0.82%
c1ccc(-c2nc3n(c2-c2ccc4c(c2)OCO4)CCC3)nc1	0.13%	1.59%	1.37%	4.41%	4.03%	13.3%	15.8%	4.57%	1.74%	1.85%
NC(=O)c1sc(-n2cnc3ccc(C(F)(F)F)cc32)cc1OCc1ccccc1Br	28.9%	81.4%	94.3%	8.68%	5.89%	-1.7%	3.99%	0.91%	3.49%	2.36%
Cc1cccc2c1NC(=O)/C2=N\Nc1ccc(S(N)(=O)=O)cc1	3.99%	0.77%	2.15%	1.78%	10.5%	3.59%	-0.85%	2.22%	7.87%	2.11%
CC1=C(C(=O)Nc2cc(Cl)c3[nH]ncc3c2)C(c2ccc(C(F)(F)F)cc2)CC(=O)N1 (stereo not given)	8.4%	4.17%	4.12%	5.88%	1.66%	-0.3%	-1.34%	5.21%	1.8%	0.13%
N#Cc1c(NC(=O)c2ccc(F)cc2)sc2c1CCCC2	0.67%	4.32%	2.6%	4.36%	2.85%	0.08%	-0.81%	0.56%	-0.85%	-0.49%
CCc1nn2ncccc2c1-c1ccnc(NC2CC2)n1	9.21%	1.29%	4.87%	-1.9%	8.73%	4.93%	4.12%	2.72%	4.83%	1.74%
COc1cc(Nc2nccc(Nc3ccc4c(C)n[nH]c4c3)n2)cc(OC)c1OC	5.56%	2.28%	4.34%	2.57%	87.2%	78.8%	106%	79.3%	94.1%	44.9%
Fc1ccc(-c2nn3ccccc3c2-c2ccncc2)cc1	1.86%	1.11%	0.66%	1.74%	1.27%	-0.54%	1.83%	-0.59%	7.67%	0.52%
CC(C)(CO)CNC(=O)c1ccc2c(c1)/C(=N/Nc1ccc(S(N)(=O)=O)cc1)C(=O)N2	8.02%	1.21%	0.88%	61.5%	45.6%	4.05%	44.3%	-6.57%	3.69%	10.9%
CCn1c(-c2nonc2N)nc2c(C#CC(C)(C)O)ncc(OC3CCNCC3)c21	5.22%	2.8%	5%	5.34%	0.12%	8.92%	26.6%	1.2%	2.92%	1.53%
Fc1cccc(COc2ccc(Nc3ncnc4sc(-c5ccco5)cc34)cc2Cl)c1	8.43%	6.82%	4.61%	6.94%	0.69%	1.58%	3.49%	0.84%	8.62%	0.36%
NS(=O)(=O)c1ccc(Nc2ncc(-c3ccccc3)o2)cc1	5.13%	1.46%	3.33%	6.13%	21.6%	3.67%	9.2%	6.69%	32.5%	1.12%
CCn1c(-c2nonc2N)nc2c(C#CC(C)(C)O)nc(OC[C@H](N)c3ccccc3)cc21	3.62%	3.81%	7.68%	7.61%	1.02%	16.6%	62.6%	3.84%	5.51%	2.39%
c1cc(-c2cnn3nc(N4CCOCC4)ccc23)nc(NC2CC2)n1	-2.57%	2.55%	2.08%	18.4%	37.5%	5.93%	29.9%	6.94%	33.7%	0.47%
CC(C)COC(=O)c1ccc2c(c1)/C(=C/Nc1ccc(S(N)(=O)=O)cc1)C(=O)N2	0.18%	1.14%	2.98%	53.6%	86.5%	30.1%	80.6%	7.27%	45.8%	22.6%
